Laboratory results from PubChem BioAssay AID1159580 (chemical genetic matrix, 2015).
About 2,000 (36%) of roughly 5,500 compounds were called active. Inconclusive results (about 18%) are left out. Cut-off read from the data, not from the text of the source: active = normalized growth mostly below about 0.91 (no sharp cut-off); inconclusive = no clear call, values can overlap the other calls; inactive = mostly above about 0.92. This is one part of the list.

Experiment: chemical genetic growth profiling, strain panel (AID 1159580);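 note: tested at 20 µM; growth read once vehicle control cultures reached saturation at 30 °C; 1 = growth at the plate median or of vehicle wells; lower values mean less growth of the strain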
Settings: S. cerevisiae deletion strains, growth OD

Measured: normalized growth

C#C[C@]1(O)CC[C@H]2[C@@H]3CCC4=Cc5oncc5CC4(C)[C@H]3CCC21C (stereo partly specified)
inactive: locus YAL040C, strain CLN3, stronger effect = lower value 0.943 | locus YCL061C, strain MRC1 (second series), stronger effect = lower value 1 | locus YDR363W, strain ESC2, stronger effect = lower value 1.02 | locus YER002W, strain NOP16, stronger effect = lower value 0.949 | locus YGR078C, strain PAC10, stronger effect = lower value 0.948 | locus YGR229C, strain SMI1, stronger effect = lower value 1.02 | locus YJR075W, strain HOC1, stronger effect = lower value 1 | locus YMR263W, strain SAP30, stronger effect = lower value 1 | locus YMR307W, strain GAS1, stronger effect = lower value 0.988 | locus YNL153C, strain GIM3, stronger effect = lower value 0.917 | locus YNL175C, strain NOP13, stronger effect = lower value 0.917 | locus YNL197C, strain WHI3, stronger effect = lower value 0.921 | locus YNL224C, strain SQS1, stronger effect = lower value 0.934 | locus YOR083W, strain WHI5 (second series), stronger effect = lower value 0.99 | locus YPL055C, strain LGE1, stronger effect = lower value 1.02 | locus YPL241C, strain CIN2, stronger effect = lower value 1
